Screening data: PubChem BioAssay, Small Molecule Screening Facility, UW Madison
This excerpt belongs to a sample that is enriched for hits.
RMI FANCM FP = inhibitors of human RMI core complex binding to FANCM MM2; AID 1159607; 0.58% of 70,000 active; Fluorescence polarization, RMI core complex with F-MM2 peptide; stronger effect = lower value; FP signal (polarization) at 33 µM; in the data active = FP signal below about 40
Hits are given with their value; – = inactive; ! = not confirmed by another sample.

SMILES	RMI FANCM FP
CCCN1CCCc2cc(CCNS(=O)(=O)c3ccc(CC)cc3)ccc21	–
O=C(COc1ccc(S(=O)(=O)Nc2ccccc2)cc1Cl)c1ccccc1	–
CN1CCN2c3ncccc3Cc3ccccc3C2C1 (stereo not given)	–
COC(=O)c1ccc2nc(NC(=O)c3ccc(N(C)C)cc3)sc2c1	-15
CCCC(=O)NCCc1ccc2c(c1)CCCN2CCC	–
CC(=O)c1ccc(NC(=O)Cn2nc(C3CCCN(S(C)(=O)=O)C3)n(C)c2=O)cc1 (stereo not given)	–
COCCCN1COc2ccc3cc(-c4cc(OC)ccc4OC)c(=O)oc3c2C1	35
CN1CCN(Cc2ccc(NC(=O)Nc3cccs3)cc2)CC1	–
COc1ccccc1NC(=O)CSc1nnnn1-c1ccc(C)c(Cl)c1	–
CCOc1ccc(NC(=O)C(=O)NCC2CCN(Cc3ccco3)CC2)cc1	–
COc1ccc(-c2cc3ccc4c(c3oc2=O)CN(CC2CCCO2)CO4)cc1OC (stereo not given)	–
CCOC(=O)c1c(C)nc2c(c1-c1cccnc1)C(=O)c1ccccc1-2	–
Cc1c(Cl)cccc1NC(=O)NCCn1ncccc1=O	–
CCOc1ccccc1N=c1oc2c3c4c(cc2cc1C(=O)Nc1ccccc1OC)CCCN4CCC3	33
COc1ccc(CCC(=O)NCCOc2ccccc2)cc1	–
COc1ccc(-c2cc(-c3ccc(OC)cc3)c3c(N)c(C(=O)c4ccc(Cl)cc4)sc3n2)cc1	–
CCN(CC)c1ccc(C=Nc2sc(C)c(C)c2C#N)cc1	–
COC(=O)c1cn(S(=O)(=O)c2ccc(C)cc2)c2ccccc12	–
Cc1nc2c(ccc3nc(NC(=O)CCCS(=O)(=O)c4ccc(F)cc4)sc32)s1	–
O=[N+]([O-])c1ccccc1-c1ccc(-c2nnc(-c3ccco3)o2)o1	25
COCCN1CCCc2ccc(NS(=O)(=O)c3cc(Cl)ccc3C)cc21	–
O=C(CSc1nc2c(c(=O)n1-c1ccc([N+](=O)[O-])cc1)SCC2)N1CCCc2ccccc21	24
COC(=O)/C(C#N)=C/c1ccc(SC)s1	32
CC1=CCS(=O)(=O)C1	–
CCCCC#Cc1cncc(C(=O)Nc2ccc(Cl)cc2)c1	–
SMILES	RMI FANCM FP
C[C@H](CCC(=O)O)[C@H]1CC[C@H]2[C@@H]3[C@H](O)C[C@@H]4C[C@H](O)CC[C@]4(C)[C@H]3CC[C@]12C	–
Cc1sc(NC(=O)C2CCCN(S(=O)(=O)c3ccc(Cl)s3)C2)c(C#N)c1C (stereo not given)	–
Cc1ccc(N=C2NC(=O)/C(=C/c3cccnc3)S2)cc1	–
NC(CO)C(=O)NNCc1ccc(O)c(O)c1O (stereo not given)	-13!
COc1cccc(OCC(=O)Nc2nnc(Cc3ccc(C)cc3C)o2)c1	–
CSc1ccc(Oc2ccc(N)cn2)cc1	–
O=C(Nc1nnc(-c2ccco2)o1)C1CC(=O)N(c2ccccc2)C1 (stereo not given)	–
COC(=O)c1c(NC(=O)CCS(=O)(=O)c2ccccc2)sc2c1CCC(C)C2 (stereo not given)	–
Cc1cc(C(F)(F)F)nc(SCC(=O)N2CCOCC2)n1	–
COc1ccc(S(=O)(=O)Cc2ccc(-c3nc(-c4ccc5c(c4)OCO5)no3)o2)cc1OC	–
Cc1nc2ccccc2c(=O)n1-c1cccc(NS(=O)(=O)c2cccc([N+](=O)[O-])c2)c1	–
COc1ccc(-c2cc(-c3ccc(C)c(C)c3)nc3sc(C(N)=O)c(N)c23)cc1	–
COc1ccc(S(=O)(=O)N2CCCCC2CC(=O)Nc2cc(Cl)ccc2OC)cc1 (stereo not given)	–
CCCN1CCCc2cc(CCNC(=O)C(C)(C)C)ccc21	16
CC(=O)OC1C([N+]2(C)CCCCC2)C[C@H]2C3CC[C@H]4C[C@H](OC(C)=O)C([N+]5(C)CCCCC5)CC4(C)[C@H]3CCC12C (stereo not given in full)	-9
CCCN1CCCc2cc(CCNC(=O)C(=O)NCC(C)C)ccc21	–
Cc1ccc(-c2nn(-c3ccccc3)cc2/C=C2\SC(=S)NC2=O)cc1F	–
CCCN1CCCc2cc(CCNC(=O)c3cccc(OC)c3OC)ccc21	–
CC(/C=C1\SC(=O)NC1=S)=C\c1ccccc1	–
Cc1onc(-c2ccccc2)c1CNC(=O)c1cnn(-c2ccccc2)c1C	–
CC(C)(C)NS(=O)(=O)c1ccc2nc(NC(=O)C3CCCO3)sc2c1 (stereo not given)	–
CC(=O)Oc1ccccc1C(=O)Oc1ccc(C=NC23CC4CC(CC(C4)C2)C3)cc1	–
O=C1c2ccccc2C(=O)c2c1ccc(O)c2O	–
CCN(Cc1ccccc1)C(=O)CCN1C(=O)/C(=C\c2ccco2)SC1=S	22
O=C1NC(=S)/C(=C/c2ccc(-c3ccccc3[N+](=O)[O-])o2)S1	9
COc1ccc(-c2cc(-c3ccccc3)nc(SCC(=O)NCC3CCCO3)c2C#N)cc1 (stereo not given)	–
